{"source": "PubChem BioAssay AID743279", "about": "(National Center for Advancing Translational Sciences (NCATS), 2014)", "note": "About 17,000 (4.7%) of roughly 360,000 compounds were called active. Roughly 5% stayed inconclusive and do not appear here. The entries come from a sample that favours actives as a whole. A number with no mark means an inactive call. No stated cut-off is given here; in the data, active means activity change below about -50%; inconclusive means mostly about -30% to -49%; inactive means weaker than that.", "data": [{"assay": "qHTS for Inhibitors of Inflammasome Signaling: IL-1-beta AlphaLISA Primary Screen", "details": "THP-1 LPS/ATP IL-1B secretion, 16 h; at 57.5 µM, hits give low values", "how_it_was_run": "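Secreted IL-1B measured by AlphaLISA bead assay after 16 h compound exposure of THP-1 cells; compounds (final up to 57.5 uM) added 1 h before LPS (250 ng/mL) and ATP (1.25 mM) stimulation; lower signal means less secretion.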", "values": [{"compound": "CC(C)C(NC(=O)c1c(F)cccc1F)C(=O)NCc1ccncc1", "note": "(stereo unspecified); further: on the % scale 0 is the no-effect control and ±100 the full control effect", "activity change": "4.1%"}, {"compound": "COc1ccc(NC(=S)NCCN2CCC(C)CC2)cc1", "activity change": "-11.9%"}, {"compound": "CCOC(=O)[C@@H]1[C@H]2COc3ccc(Br)cc3[C@H]2N2C(=O)N(c3ccc(Cl)cc3)C(=O)[C@@]12C", "activity change": "8.14%"}, {"compound": "CN(C)c1ccc(Nc2c3c4c(cccc4n(C)c2=O)C(=O)c2ccccc2-3)cc1", "activity change": "-11.1%"}, {"compound": "O=C(Nc1ccc(N2CCN(C(=O)c3ccccc3)CC2)c(Cl)c1)c1ncn[nH]1", "activity change": "-4.07%"}, {"compound": "CCC(C)NC(=O)c1ccc(NC(=O)CC2SC(N3CCCCC3)=NC2=O)cc1", "note": "(stereo unspecified)", "activity change": "-15.8%"}, {"compound": "CCNC(=O)N(CC)C[C@H]1N[C@@](CC)(C(=O)OC)[C@H]2C(=O)N(Cc3ccccc3)C(=O)[C@@H]12", "activity change": "36%"}, {"compound": "COc1ccc2c(c1)CCCO[C@]21O[C@H](CCO)C[C@H](O)[C@H]1O", "activity change": "24.3%"}, {"compound": "O=C(Nc1ccc(F)cc1)Nc1nnc([C@H]2C[C@H](O)[C@@H](CO)O2)s1", "activity change": "-12.8%"}, {"compound": "COC(=O)c1ccc(NCc2cc(O)ccc2O)cc1", "activity change": "-110% (active)"}, {"compound": "CCc1ccc(NC(=O)C(=O)NNC(=O)c2cccs2)cc1", "activity change": "-11.1%"}, {"compound": "CCCOc1ccc(F)cc1-c1cc(C(=O)Nc2ccc(F)cc2)[nH]n1", "activity change": "3.22%"}, {"compound": "CCN(CC)C(=O)C1=C(C)N(Cc2ccc(OC)cc2)C(=O)C(CC(=O)NCc2ccco2)C1", "note": "(stereo unspecified)", "activity change": "-25.2%"}, {"compound": "CCCCSc1nc2c(c(=O)n1CC)SC(C)C2", "note": "(stereo unspecified)", "activity change": "25.4%"}, {"compound": "NC(Cc1ccccc1)c1csc(Nc2cc(Oc3ccccc3)ncn2)n1", "note": "(stereo unspecified)", "activity change": "0%"}, {"compound": "COc1cc(CC(=O)NCc2cccs2)cc(OC)c1OC", "activity change": "0%"}, {"compound": "CCN1/C(=C/c2ccc3ccc(C)cc3[n+]2CC)Sc2ccccc21", "activity change": "-101% (active)"}, {"compound": "COc1ccc(Cl)cc1C=CC=NNC(=O)c1ccncc1", "activity change": "-5.27%"}, {"compound": "O=C(Nc1ccc(Cl)cc1)c1csc([C@@H]2O[C@H](CO)[C@H](O)[C@H](O)[C@H]2O)n1", "activity change": "17.3%"}, {"compound": "C[C@H]1CN([C@@H](C)CO)C(=O)CCCn2cc(nn2)CO[C@@H]1CN(C)S(=O)(=O)c1ccc(-c2ccccc2)cc1", "activity change": "0%"}, {"compound": "Cn1c(=O)[nH]c(=O)c2c1nc(N1CCN(CCO)CC1)n2CCSc1nc2ccccc2s1", "activity change": "10.2%"}, {"compound": "CCOC(=O)C1=C(N)N(c2ccc(C)cc2)C2=C(C(=O)CCC2)C1c1cccs1", "note": "(stereo unspecified)", "activity change": "-55.3% (active)"}, {"compound": "C/C(=N\\NC(=O)NC1CCCCC1)c1ccc(OC(F)F)cc1OC(F)F", "activity change": "-80.5% (active)"}, {"compound": "N#CCCN(C(=S)Nc1ccc(Cl)c(Cl)c1)C1CCCCC1", "activity change": "-17.1%"}, {"compound": "CC(C)Nc1ncnc2c1ncn2[C@H]1CN(Cc2ccncc2)C[C@@H](CO)O1", "activity change": "22.2%"}, {"compound": "COc1ccc(S(=O)(=O)N2CCCCC2c2cc(C(=O)NCc3ccc(F)cc3)no2)cc1", "note": "(stereo unspecified)", "activity change": "-1.6%"}, {"compound": "O=C1c2cccc3c([N+](=O)[O-])ccc(c23)C(=O)N1CC1CCCO1", "note": "(stereo unspecified)", "activity change": "-98.7% (active)"}, {"compound": "CCOc1cc(C(=O)O)ccc1OCCOc1ccccc1", "activity change": "4.78%"}, {"compound": "CC(=O)N1CC(C)c2scc(C)[n+]2-c2ccccc21", "note": "(stereo unspecified)", "activity change": "-71.4% (active)"}, {"compound": "O=C(Nc1ccc(Cl)cn1)c1ccc2c(c1)OCCO2", "activity change": "2.51%"}, {"compound": "COc1ccc(-n2c(-c3ccc(Cl)cc3)n[nH]c2=S)c(OC)c1", "activity change": "-15.4%"}, {"compound": "CCOC(=O)CCc1c(C)c(C#N)c2[nH]c3ccccc3n2c1=O", "activity change": "-90.1% (active)"}, {"compound": "COC(=O)Cn1cc(/C=C/[N+](=O)[O-])c2ccccc21", "activity change": "-27.5%"}, {"compound": "Cc1csc(SCC(=O)Nc2ccc(C)c(S(=O)(=O)N(C)C)c2)n1", "activity change": "42.7%"}, {"compound": "CCOC(=O)C1CCCN(C(=O)Cn2ncc3c(=O)oc4ccc(C)cc4c32)C1", "note": "(stereo unspecified)", "activity change": "2.35%"}, {"compound": "CCCOc1ccc(C(=O)CCC(=O)OC(C)C(=O)Nc2ccc(NC(C)=O)cc2)cc1", "note": "(stereo unspecified)", "activity change": "10.1%"}, {"compound": "O=C(CCNS(=O)(=O)c1ccc(Br)cc1)NCC1CCCO1", "note": "(stereo unspecified)", "activity change": "-2.41%"}, {"compound": "c1ccc(-n2nnnc2-c2cccnc2)cc1", "activity change": "-6.19%"}, {"compound": "COc1ccc(-c2ccc(CN3C(CC(C)C)C(=O)N(Cc4cn(CC5CCCCC5)nn4)CCS3(=O)=O)cc2)cc1", "note": "(stereo unspecified)", "activity change": "18.2%"}, {"compound": "CC(Nc1nc(N2CCCC2)nc2ccccc12)c1ccccc1", "note": "(stereo unspecified)", "activity change": "-80.2% (active)"}, {"compound": "CN(CCO)C(=O)c1nc[nH]c1C(=O)N(C)Cc1ccccc1", "activity change": "26.2%"}, {"compound": "O=C(Nc1ccc(C(=O)O)cc1)/C(=C\\c1ccccc1)NC(=O)c1ccc(Br)cc1", "activity change": "-0.689%"}, {"compound": "COc1ccc(CN2CCC(C)(Oc3cccc(F)c3)C2)c2ccccc12", "note": "(stereo unspecified)", "activity change": "6.61%"}, {"compound": "C[C@@H]1CN([C@@H](C)CO)C(=O)c2cccc(NS(=O)(=O)c3ccc(F)cc3)c2O[C@H]1CN(C)C(=O)NC1CCCCC1", "activity change": "2.27%"}, {"compound": "COc1cccc(-n2cc3c(c2-c2ccccc2)c(=O)n(C)c(=O)n3C)c1", "activity change": "18.5%"}, {"compound": "CC(C)Oc1cc(F)ccc1-c1cc(C(=O)Nc2cccc(Cl)c2)[nH]n1", "activity change": "19.8%"}, {"compound": "CC(C)(C)OC(=O)C[C@@H]1C/C=C\\C[C@@H](CC(=O)N(CCO)Cc2ccccc2)C(=O)N[C@H](Cc2ccccc2)COC1=O", "activity change": "-12.5%"}, {"compound": "O=C1/C(=C/c2cccs2)CCc2ccccc21", "activity change": "-13.1%"}, {"compound": "CC(=O)Nc1ccc(S(=O)(=O)NC(C)C(=O)OCC(=O)NC2CCCC2)cc1", "note": "(stereo unspecified)", "activity change": "0%"}, {"compound": "COc1ccc(C)cc1S(=O)(=O)N1CCN(S(=O)(=O)c2cc(C(=O)O)ccc2C)CC1", "activity change": "34.7%"}, {"compound": "CCn1c(NCCc2ccc(OC)c(OC)c2)nc2c1c(=O)n(C)c(=O)n2C", "activity change": "5.08%"}, {"compound": "COc1ccc(/C=C2/CCCc3ccccc3C2=O)cc1", "activity change": "0%"}, {"compound": "COc1ccc(CNC(=O)COC(=O)C2=Cc3ccccc3OC2)cc1", "activity change": "1.65%"}, {"compound": "O=C(NC1CCCCC1)c1ccc(CNc2c(N3CCOCC3)c(=O)c2=O)cc1", "activity change": "-13.2%"}, {"compound": "Cc1c(C#N)c(NC(=O)c2ccccc2)n(Cc2ccccc2)c1C", "activity change": "-78.4% (active)"}, {"compound": "Cc1ccc(-c2nc3c(Cl)cc(C(F)(F)F)cn3c2Cc2cccc(Cl)c2)cc1", "activity change": "41.1%"}, {"compound": "CC[C@]12c3[nH]c4ccc(OC)cc4c3CCN1C(=O)C(CC(=O)NCc1ccco1)C[C@@H]2C(=O)N1CCN(C(=O)C2CC2)CC1", "note": "(stereo partly specified)", "activity change": "16.2%"}, {"compound": "Cc1onc(-c2c(F)cccc2Cl)c1C(=O)Nc1cccc(S(=O)(=O)N2CCCCC2)c1", "activity change": "-19.9%"}, {"compound": "Cc1ccc(-c2ccc(C3=CC(=O)CC(C)(C)C3=O)cc2)cc1", "activity change": "-18.9%"}, {"compound": "CCOC(=O)c1ccc(COC(=O)c2cc(=O)[nH]c3ccccc23)o1", "activity change": "-68.1% (active)"}, {"compound": "COc1ccc(NC(=O)c2ccco2)cc1NC(=O)c1ccc(C#N)cc1F", "activity change": "52.7%"}, {"compound": "Cc1nc(-c2ccc([N+](=O)[O-])cc2)c(-c2ccccc2)o1", "activity change": "-1.34%"}, {"compound": "CCn1c(SCC(=O)Nc2ccc(Br)cc2)nc2sc3c(c2c1=O)CCN(C)C3", "activity change": "-54.3% (active)"}, {"compound": "Cn1c(=O)n(C)c2cc(/C=N/NC(=O)c3cccc(Br)c3)ccc21", "activity change": "-10.6%"}, {"compound": "O=C(NCc1cccnc1)c1ccc2nc([C@@H]3O[C@H](CO)[C@H](O)[C@H](O)[C@H]3O)[nH]c2c1", "activity change": "2.47%"}, {"compound": "O=C(CCN1CCCCC1)N=Nc1c(O)[nH]c2ccccc12", "activity change": "-74.6% (active)"}, {"compound": "CC1=CC(C)(C)Nc2ccc(OC(=O)CN3C(=O)C4CCCCC4C3=O)cc21", "note": "(stereo unspecified)", "activity change": "-97.6% (active)"}, {"compound": "CC1(C)NC(=O)N(CC(=O)Nc2ccc(-c3ccccc3)cc2)C1=O", "activity change": "4.98%"}, {"compound": "Cc1ccc(OCC(=O)Nc2ccc(N3CCN(C(=O)c4ccco4)CC3)cc2)c(C)c1", "activity change": "-61.6% (active)"}, {"compound": "COc1cccc(-c2nn(-c3ccccc3)cc2/C=C(\\C#N)C(=O)NCCCn2ccnc2)c1", "activity change": "-84% (active)"}, {"compound": "CC(C)(C)Cc1c(C2CCCCC2)nc2ccc(Br)cn12", "activity change": "28.2%"}, {"compound": "CC(C)(C)N1CC(c2nc3ccccc3n2Cc2ccc(F)cc2)CC1=O", "note": "(stereo unspecified)", "activity change": "-16.1%"}, {"compound": "CCn1c2ccccc2c2cc(NC(=O)COC(=O)c3ccccc3Br)ccc21", "activity change": "-18.9%"}, {"compound": "CCCCC[C@@H]1C=C(C(=O)OCC)[C@H](c2ccccc2)N1S(=O)(=O)c1ccc(C)cc1", "activity change": "37.3%"}, {"compound": "Cc1ccc(C(=O)Nc2c(C#N)c(C)c(C)n2Cc2ccccc2)cc1", "activity change": "-11.6%"}, {"compound": "CC1(C(=O)Nc2ccc3c(c2)OCCO3)CCN1C(=O)Cc1cc(F)ccc1F", "note": "(stereo unspecified)", "activity change": "-2.62%"}, {"compound": "Cc1oc(C)c(C(=O)NCCCC(=O)O)c1C(=O)NCCCC(=O)O", "activity change": "18.8%"}, {"compound": "CCCCn1nnnc1C(c1cc2ccccc2o1)N(C)Cc1ccc(Cl)c(Cl)c1", "note": "(stereo unspecified)", "activity change": "1.13%"}, {"compound": "CC(CCc1ccccc1)NC(=O)c1cnc(Cl)c(Cl)c1", "note": "(stereo unspecified)", "activity change": "12.3%"}, {"compound": "CCC(CO)Oc1cc(NC(=O)c2ccc(Cl)cc2)c2ncn(C(C)C)c2c1", "note": "(stereo unspecified)", "activity change": "-3.64%"}, {"compound": "CCN(CC)CCn1c2ccc(Cl)cc2c2nc(C)sc21", "activity change": "-29.9%"}]}]}
